Only some compounds are listed: those with a hit (about 2.2% of all), similar ones and a draw of the others.
aSyn rescue = inhibitors of alpha-synuclein toxicity in yeast; Yeast expressing alpha-synuclein, growth rescue, BacTiter-Glo, 24 h; Potency, µM (titrated, usually from 46.1 µM), for inactives: top-dose growth rescue (activation), actives largely listed as activators; actives 0.14% (n = 370,000); AID 652106; further: % of control where 0% means no effect; nearly all actives have a fitted effect of over 65% in size
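Readout is rescue of growth in alpha-synuclein-expressing yeast, so inhibitors of toxicity appear as activators. Growth after 24 hr at 30 deg C in galactose medium is quantified by luminescence.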
TDP43 rescue = TDP-43 toxicity inhibition in yeast; TDP-43 expressing yeast growth rescue, BacTiter-Glo, 24 h; Potency, µM (highest dose often 46.1 µM), inactives show at the highest dose growth rescue (activation), usual class: activators; actives 1.8% (n = 410,000); AID 652104; further: % of control where 0% means no effect; nearly all actives have a fitted effect of over 50% in size
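Readout is BacTiter-Glo luminescence of cell growth, so inhibitors register as activators. TDP-43-expressing yeast at OD600=0.02 in galactose medium, after raffinose pregrowth to mid-log, were incubated with compound for 24 hr at 30 deg C.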
FUS yeast rescue = FUS proteinopathy suppression in yeast. S. cerevisiae FUS-expressing, growth rescue, OD600, 24 h. Potency, µM (series often up to 76.6 µM), most hits filed as activators. actives 0.24% (n = 390,000);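 further: plate controls were DMSO vehicle for no effect and reference control for full effect; nearly all actives have a fitted effect of over 55% in size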
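Restored growth of FUS-toxic S. cerevisiae, read as 600 nm absorbance after 24 h at 30C in galactose medium (starting OD 0.005). Controls CP55940 and DMSO.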
Mito fusion yeast = inhibitors of mitochondrial division or activators of mitochondrial fusion. AID 485298. Potency, µM (titrated, usually from 46.1 µM), inactives show at the highest dose growth rescue (activation), actives largely listed as activators. actives 0.23% (n = 320,000). S. cerevisiae fusion-defective mutant growth rescue, CellTiterGlo 48 h; further: % of control where 0% means no effect; nearly all actives have a fitted effect of over 45% in size
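Luminescent cell viability in 1536-well qHTS format served as the measure of rescued growth in ts fusion-mutant S. cerevisiae cultured on non-fermentable YPEG for 48 hours at 37C.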
Abeta yeast res = compounds reversing amyloid beta toxicity in yeast; yeast expressing A-beta42, growth rescue, OD600, 48 h; response scale: 0% DMSO, 100% iron-clioquinol control; Potency, µM (highest dose often 46.1 µM), actives largely listed as activators; actives 0.063% (n = 410,000); AID 1347071; further: nearly all actives have a fitted effect of over 55% in size
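Growth rescue measured by 600 nm absorbance after 48 h yeast culture at 30 C with compound. Values normalized between DMSO and an equimolar ferric chloride plus clioquinol control.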
Numbers without * were called inactive; ! = a repeat was not active; [ ] = another dose, or the depositor's remark. The call rests on the fitted dose curve; in most records, active means well fitted curve in the direction sought with a large enough effect; inconclusive means small, poorly fitted or top-dose-only effect, or another doubt; inactive means no such curve, though single readings can be large; an effect the other way counts as inactive or inconclusive. Potency means the concentration at half of the fitted maximal effect.

How did Cc1ccc(SCC(=O)Nc2nccs2)cc1 do in these assays?
aSyn rescue: 1%; TDP43 rescue: 11µM*; FUS yeast rescue: inactive; Mito fusion yeast: -5%; Abeta yeast res: inactive

Results for O=C(Nc1ccccc1Cl)c1ccc(-c2ccccn2)s1 ?
aSyn rescue: -1%; TDP43 rescue: 11µM*; FUS yeast rescue: inactive; Mito fusion yeast: 3%; Abeta yeast res: inactive

How did O=C(NC(=S)Nc1ccccc1N1CCCCC1)c1ccco1 do in these assays?
aSyn rescue: 2%; TDP43 rescue: 35µM*; FUS yeast rescue: inactive; Mito fusion yeast: 3%; Abeta yeast res: inactive

What do the screens show for `COc1ccccc1N1CCN(Cc2nc(-c3cc(OC)c(OC)c(OC)c3)no2)CC1`?
TDP43 rescue: 19%; FUS yeast rescue: inactive; Abeta yeast res: inactive

What do the screens show for `Nc1ccc(/C=C/c2ccc3cccnc3c2)cc1`?
aSyn rescue: -3%

How did Cc1ccc(C(=O)CC2(O)C(=O)N(CCc3ccccc3)c3ccc(Br)cc32)o1 (configuration not stated) do in these assays?
aSyn rescue: 25%; TDP43 rescue: -11%; FUS yeast rescue: inconclusive; Mito fusion yeast: 15%; Abeta yeast res: inactive[9.22 µM]

How did O=C(NNC(=S)Nc1ccc(Cl)c(Cl)c1)c1ccccn1 do in these assays?
aSyn rescue: 10µM*; TDP43 rescue: 16%; FUS yeast rescue: inactive; Mito fusion yeast: 19%; Abeta yeast res: inactive

What do the screens show for `CCOc1ccc(-c2cn(-c3ccc(OC)cc3)c(SCC(=O)Nc3ccccc3Cl)n2)cc1`?
TDP43 rescue: 9%[9.22 µM]; FUS yeast rescue: inactive; Abeta yeast res: inactive

How did CC(C)(C)c1ccc(/C=N/Nc2ccc(C(=O)O)cc2)cc1 do in these assays?
aSyn rescue: -33%; TDP43 rescue: 16µM*; FUS yeast rescue: inactive; Mito fusion yeast: 0%; Abeta yeast res: inactive

Results for CCOc1ccc2nc(NC(=O)C3(C)CC3(Br)Br)sc2c1 (configuration not stated) ?
aSyn rescue: -34%; TDP43 rescue: 18µM*; FUS yeast rescue: inactive; Abeta yeast res: inconclusive

Results for O=C(CSc1n[nH]c(-c2ccccc2)n1)N1CCN(c2ccccc2F)CC1 ?
TDP43 rescue: inconclusive; FUS yeast rescue: inactive; Abeta yeast res: inactive

Results for COc1cc(OC)cc(C(=O)Nc2sc3c(c2C(N)=O)CCC3)c1 ?
aSyn rescue: 3.5µM*; TDP43 rescue: -12%; FUS yeast rescue: inactive; Mito fusion yeast: -1%; Abeta yeast res: inactive

What do the screens show for `COc1cc(NS(=O)(=O)c2ccc(C)cc2)c2ncccc2c1`?
aSyn rescue: inconclusive; TDP43 rescue: 11µM*; FUS yeast rescue: inactive; Mito fusion yeast: -1%; Abeta yeast res: inactive

Results for COc1ccc(CCN(Cc2ccccn2)C(=S)Nc2ccccc2Cl)cc1OC ?
aSyn rescue: 4%; TDP43 rescue: 29%; FUS yeast rescue: inactive; Mito fusion yeast: 5%[9.22 µM]; Abeta yeast res: inactive

How did CC(NC(=O)OC(C)(C)C)C(=O)Oc1cc2oc(=O)cc(-c3ccccc3)c2cc1Cl (configuration not stated) do in these assays?
aSyn rescue: 17%; TDP43 rescue: 4.5µM*; Mito fusion yeast: 4%; Abeta yeast res: inactive

How did CC1=NN(/C(=N\c2nnc(C)s2)Nc2ccccc2)[C@H](c2cccc3ccccc23)S1 do in these assays?
aSyn rescue: 3%; TDP43 rescue: inconclusive; FUS yeast rescue: inconclusive; Mito fusion yeast: inconclusive; Abeta yeast res: inactive

How did Cc1cccc(N2CCN(C(=O)c3ccc4[nH]c(C)c(C)c4c3)CC2)c1C do in these assays?
aSyn rescue: 11%; TDP43 rescue: 10%; FUS yeast rescue: inactive; Abeta yeast res: inactive

Results for Cn1nccc1-c1coc2c(C(=O)NCc3ccccc3)cccc12 ?
aSyn rescue: 14%; TDP43 rescue: 3.5µM*; FUS yeast rescue: inactive; Abeta yeast res: inactive

How did COc1ccccc1CNC(=O)c1cc(-c2cc(F)ccc2OC(C)C)n[nH]1 do in these assays?
aSyn rescue: 15%; TDP43 rescue: 25µM*; FUS yeast rescue: inactive; Abeta yeast res: inactive

Results for Cc1nc(-c2ccccc2Cl)sc1C(=O)/C=C/N(C)C ?
aSyn rescue: -64%; TDP43 rescue: 32µM*; FUS yeast rescue: inactive; Mito fusion yeast: -1%; Abeta yeast res: inactive

How did COc1ccc(Cl)cc1NC(=O)CN(C)CC(=O)Nc1ccc(Br)cc1 do in these assays?
aSyn rescue: 5%; TDP43 rescue: 22µM*; FUS yeast rescue: inactive; Mito fusion yeast: -6%; Abeta yeast res: inactive

How did O=C(CCn1c(=O)sc2ccccc21)Nc1nc2ccccc2s1 do in these assays?
aSyn rescue: 12%; TDP43 rescue: 28µM*; FUS yeast rescue: inactive; Mito fusion yeast: inconclusive; Abeta yeast res: inactive

Results for O=C(c1ccco1)n1nc(-c2ccccc2)nc1NCc1ccco1 ?
aSyn rescue: 2%; TDP43 rescue: 4%; FUS yeast rescue: inactive; Mito fusion yeast: 1%; Abeta yeast res: inactive

How did CC(C)OC(=O)C(C(=O)C(F)(F)F)c1cc(NS(=O)(=O)c2ccc3ccccc3c2)c2ccccc2c1O (configuration not stated) do in these assays?
aSyn rescue: -34%; TDP43 rescue: -64%; FUS yeast rescue: 10µM*; Mito fusion yeast: -8%; Abeta yeast res: inactive

What do the screens show for `COc1ccc2c(c1)CCC/C2=N/OC(=O)c1ccccc1OC`?
aSyn rescue: -10%; TDP43 rescue: 16µM*; FUS yeast rescue: inactive; Mito fusion yeast: 4%; Abeta yeast res: inactive

What do the screens show for `CCOc1ccccc1CNC(=O)CCCN1C(=O)c2cccnc2Oc2ccc(Cl)cc21`?
TDP43 rescue: 24%; FUS yeast rescue: inconclusive; Abeta yeast res: inactive

How did COc1ccc(OC)c(CCNc2ncnc3onc(-c4ccc(F)cc4)c23)c1 do in these assays?
TDP43 rescue: inconclusive; FUS yeast rescue: inactive; Abeta yeast res: inactive

Results for CCCOc1ccc(F)cc1-c1cc(C(=O)NCc2cccc(Cl)c2)[nH]n1 ?
aSyn rescue: 13%; TDP43 rescue: 0%; FUS yeast rescue: inactive; Abeta yeast res: inactive

Results for ON=C1c2ccccc2-c2ccc(F)cc21 ?
aSyn rescue: 12%; TDP43 rescue: inconclusive; Abeta yeast res: inactive

What do the screens show for `CC(CNC(=O)CCCn1c(=O)c2cccn2c2ccc(F)cc21)c1ccccc1` (configuration not stated)?
TDP43 rescue: 25µM*; FUS yeast rescue: inconclusive; Abeta yeast res: inactive

Results for CC(=O)Nc1cccc(C(=O)OCc2ccc([N+](=O)[O-])cc2)c1 ?
aSyn rescue: -1%; TDP43 rescue: inconclusive; FUS yeast rescue: inactive; Mito fusion yeast: 3%; Abeta yeast res: inactive
